Screens as filed in PubChem.
Sampled rows, rich in hits. Any-hit rate of the full collection: about 3.5%.
GPR151 activ – activators of human GPR151, primary screen, cell-based, PathHunter beta-arrestin, luminescence | PathHunter beta-arrestin GPR151 cells | activation, % at 11.2 µM | 650,000 compounds, 1% hits; in the data active = activation above about 4.9%;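 also: 0% = median of compound wells and 100% = cells with positive control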
Target sequence (Q8TDV0 whole entry, looked up): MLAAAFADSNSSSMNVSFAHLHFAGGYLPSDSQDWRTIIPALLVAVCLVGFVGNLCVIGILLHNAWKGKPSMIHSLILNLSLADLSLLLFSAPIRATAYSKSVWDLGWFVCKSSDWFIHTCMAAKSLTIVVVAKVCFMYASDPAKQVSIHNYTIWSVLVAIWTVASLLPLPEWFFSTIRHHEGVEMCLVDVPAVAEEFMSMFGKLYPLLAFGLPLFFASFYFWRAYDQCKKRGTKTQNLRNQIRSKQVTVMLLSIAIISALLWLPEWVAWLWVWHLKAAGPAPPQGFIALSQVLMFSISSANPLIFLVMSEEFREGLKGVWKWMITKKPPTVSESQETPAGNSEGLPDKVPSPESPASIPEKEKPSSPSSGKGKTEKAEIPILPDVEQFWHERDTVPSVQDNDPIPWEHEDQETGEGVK
MITF primary – MITF inhibitors, primary screen, biochemical, AlphaScreen, human; inhibition, % at 2.6 µM; AlphaScreen MITF homodimerization, bead proximity signal; 650,000 compounds, 0.91% hits; Microphthalmia-associated transcription factor (Homo sapiens), O75030; in the data active = inhibition above about 50%;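 also: 0% = vehicle wells with protein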
TEAD-YAP inh – TEAD-YAP interaction inhibition, primary screen, TEAD-YAP interaction inhibitor project, luminescence, HEK-TIYL cells | TEAD-Gal4/YAP UAS-luciferase luminescence | inhibition, % at 9.12 µM | 640,000 compounds, 1.4% hits; in the data active = inhibition above about 32%;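 also: 0% = median of test compound wells and 100% = reference inhibitor wells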
FBW7 act – FBW7 E3 ligase activators, primary screen, biochemical, AlphaScreen, human. F-box/WD repeat-containing protein 7 (Homo sapiens), Q969H0. AlphaScreen FBW7–phospho-cyclin E peptide binding, activator screen. normalized activity (activation), % at 26.1 µM. 650,000 compounds, 0.13% hits. AID 1259310, 2017; in the data active = normalized activity above about 1.9%;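 also: purified mutant Fbw7 with reduced substrate affinity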
MITF inh conf – MITF inhibitors, retest of hits, confirmation, biochemical, AlphaScreen, triplicate. 4,700 compounds, 16% hits. shares compounds with MITF primary. AlphaScreen MITF homodimerization, biotin/His-MITF beads. inhibition, % at 2.6 µM;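 active = inhibition above a cutoff derived from the DMSO control wells, cut at about 28% in these data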;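 also: 0% = MITF dimer wells with DMSO only; inhibitors lower the bead chemiluminescence by keeping MITF from dimerizing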
AS interf ctr – AlphaScreen optical interference compounds, counter-screen for MITF inhibitor project, biochemical, triplicate. AID 1259376, 2018. shares compounds with MITF primary. inhibition, % at 2.6 µM. LysRS AlphaScreen counterscreen, signal interference. 4,700 compounds, 7.6% hits;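 active = inhibition above a cutoff derived from the DMSO control wells, cut at about 30% in these data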
* = called active by the depositor; · = not tested or not shown.

SMILES	GPR151 activ	MITF primary	TEAD-YAP inh	FBW7 act	MITF inh conf	AS interf ctr
COc1cc(CN2CCN(Cc3ccccc3Cl)CC2)cc2c1OCO2	-1.0	75.6*	-2.5	0.1	14.6	12.0
COc1ccc(C2=N/C(=C\C(C)=C\c3ccccc3)C(=O)O2)c(Cl)c1	0.0	3.3	-3.5	-0.1	·	·
CC1CN(C2CCN(S(=O)(=O)c3ccc(F)cc3)CC2)CC(C)O1 (centres undefined)	-0.1	56.6*	0.5	0.7	-0.1	-0.1
O=C1CC(C(=O)Nc2ccc(Br)cc2)C2(CCCCC2)O1 (centres undefined)	1.4	-5.0	8.3	0.1	·	·
COc1cc(CN2CCN(C(=O)c3ccncc3)CC2)cc(OC)c1OC	0.5	72.0*	-0.5	0.0	3.4	-6.2
C/C(=N\NS(=O)(=O)c1ccc(C)cc1)c1c(O)c2ccccc2oc1=O	-0.5	13.5	2.5	0.3	·	·
Cc1noc(C)c1-c1nc(NC2CC2)c2ncn(Cc3ccc(C(F)(F)F)cc3)c2n1	0.0	14.5	-6.3	0.1	·	·
COC(=O)c1sccc1NC(=S)N1CCN(Cc2ccccc2)CC1	-0.3	12.3	-0.5	-0.2	·	·
CCOC(=O)/C(C#N)=C/c1ccc(OC(=O)c2ccccn2)cc1	-2.8	60.5*	17.4	-1.1	25.8	53.8*
c1ccc(-c2ccccc2OCCN2CCOCC2)cc1	0.7	77.8*	-2.3	-0.1	5.6	3.8
COc1ccc(CN2CCN(C(=O)c3ccccc3F)CC2)cc1OCc1ccccc1	1.9	43.0	4.1	0.2	·	·
CC1=C(C(=O)O)N2C(=O)[C@@H](NC(=O)[C@H](N)c3ccccc3)[C@H]2SC1	2.7	6.0	4.6	-0.1	·	·
O=C(N/N=C/c1cc([N+](=O)[O-])cc([N+](=O)[O-])c1O)c1ccncc1	0.0	10.9	6.5	0.0	·	·
O=C(Nc1cc([N+](=O)[O-])ccc1C(=O)NCCc1ccccc1)c1ccccc1	0.0	66.9*	-22.9	-0.1	7.0	12.9
CS(=O)(=O)N1CCN(Cc2ccccc2C(F)(F)F)CC1	-1.3	70.9*	-0.3	-0.1	-1.0	4.7
O=[N+]([O-])c1cccc(P(=O)(c2cccc([N+](=O)[O-])c2)N2CCOCC2)c1	0.4	50.8*	-4.0	-0.1	-6.0	-4.7
Cc1ccccc1CN1CCC(N2CCN(CCO)CC2)CC1	0.7	58.6*	-8.9	0.2	-9.5	-1.6
CC1=NN2C(=N)/C(=C\c3ccc(SCc4ccco4)o3)C(=O)N=C2S1	0.1	11.9	12.0	-0.5	·	·
Cc1cccc(C)c1NC(=O)CNCCCN1CCOCC1	-1.6	88.0*	2.3	0.4	-12.2	-4.8
Cc1ccc(C(C)C)cc1OCCN1CCOCC1	0.1	51.0*	13.6	0.1	-10.7	-7.2
COc1ccc(CN2CCN(Cc3ccco3)CC2)cc1OCc1ccccc1	-0.2	59.7*	1.0	-0.1	8.0	7.7
CCCNC(=O)c1cnc(Nc2cnccn2)s1	-1.6	54.7*	-11.6	0.0	3.3	8.5
COc1ccccc1N1C(=O)c2cccc3c(N(C)CCO)ccc(c23)C1=O	-1.0	74.0*	1.6	0.1	-0.6	0.5
Cc1cc(NCc2cccc(C(F)(F)F)c2)nc(-c2csc3ccccc23)n1	-0.2	13.9	-5.7	0.1	·	·
Cc1cccc(CN2CCN(c3ncccn3)CC2)c1	3.0	54.2*	-12.4	0.1	6.6	9.6
COc1cc(CN2CCN(Cc3cccc(Cl)c3)CC2)cc2c1OCO2	-1.2	48.6	-6.7	-0.2	·	·
Cc1ccc2c(Cl)c(C(=O)NCc3ccncc3)sc2c1	-0.2	69.7*	5.3	0.0	4.2	4.5
COc1ccc(OC)c(-n2cnc3cc(C(=O)NCc4ccccc4Cl)ccc32)c1	-0.6	1.7	-0.3	0.1	·	·
Cc1ccc(C(C)C)c(OCCCCN2CCNCC2)c1	0.6	75.4*	3.1	0.0	-5.5	-3.8
FC(F)(F)c1ccccc1CN1CCN(Cc2ccccc2C(F)(F)F)CC1	1.0	70.3*	-5.7	-0.1	4.0	7.9
